Measured values: the supplement of paper PMC10338343
± gives the standard deviation.

Test system: EfPiwi piRISC loaded with piRNA #1 (26 nt)
Assay: pre-steady-state target cleavage rate (min^-1); auxiliary factor: 500 nM Ephydatia muelleri Gtsf1; guide: piRNA #1 5'p-UGAGGUAGUAGGUUGUAUAGUAUCCA; MIWI and MILI are mouse PIWI proteins and EfPiwi is from a freshwater sponge; tags in brackets are library labels; higher = faster piRNA-guided slicing of the target
Protocol: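 Cleave-'n-Seq: a library of target RNAs (target site in constant flanks) at […] was incubated with 1 nM active freshwater sponge Ephydatia fluviatilis Piwi piRISC (synthetic 5'-monophosphorylated piRNA guide) with or without 500 nM EmGtsf1 at 33 °C for 1 min to 16 h. Uncleaved targets were sequenced and the pooled three trials fitted to a burst-and-steady-state model to give the pre-steady-state cleavage rate (min^-1). Sequence is the target site only. Fits with R² ≤ 0 are excluded.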

| Sequence | pre-steady-state target cleavage rate |
| --- | --- |
| GGAGAGGUUACUAUACAACCAACUACCUCA | 0.00401 ± 0.002 |
| GGAGAGGAUACUAUACUACGUACUACCUCA | 0.00407 ± 0.0022 |
| GGAGACCUUACUAUACAACCUACUACCACA | 0.00339 ± 0.0016 |
| GGAGUGGAUACUAUACAUGGAUGAUGGAGA [g14:g26:cont:t1A] | < 0.0001 |
| GGAGACCAUACUAUACAACCUACUUCCUCA | 0.00455 ± 0.002 |
| GGAGACGAUACUAUACAACCAACUUCCUCA | 0.00381 ± 0.0022 |
| GGAGACGAUACUAUAGAACCAACUACCUCA | 0.00377 ± 0.002 |
| GGAGACCAAACUUUACAACCUACUACCUCA | 0.011 ± 0.0057 |
| GGAGAGGAUACAAUACAACCUACUACCUCA | 0.0112 ± 0.005 |
| GGAGAGGAUACUAUACACCUACUACCUCA | 0.0984 ± 0.042 |
| GGAGUGGAUACUAAACAACCUACUACCACA | 0.003 ± 0.0021 |
| GGAGUGCAAACUAUACAACCUACUACCUCA | 0.00676 ± 0.0044 |
| GGAGAGGAUACAUAACAACCUACUACCUCA | 0.00445 ± 0.004 |
| GGAGACCUACCUAUACAACCUACUACCUCA | 0.0239 ± 0.012 |
| GGAGUGGAAACUAUACAACCUACUACCUCA | 0.0504 ± 0.018 |
| GGAGACGAUACUUUACAAGCUACUACCUCA | 0.00342 ± 0.0026 |
| GGAGUGGAUACUAUACAACCUGACUACCUCA | 0.00415 ± 0.002 |
| GGAGUGGAUACUAUACAACCCUACUACCUCA | 0.00375 ± 0.0023 |
| GGAGACGAUACUAUACAACCUACUACCACA | 0.00487 ± 0.0013 |
| GGAGACCUAUCUAUACAACCUACUACGAGA | 0.00279 ± 0.0027 |

| Sequence | pre-steady-state target cleavage rate |
| --- | --- |
| GGAGUGGAUACUAUACAACCUACUAUCCUCA | 0.00685 ± 0.0028 |
| GGAGUGGAUACUAUAGAUCCUACUACCUCA | 0.0045 ± 0.0029 |
| GGAGAGGAAACUAUACAACCUACUACCUCA | 0.00596 ± 0.0036 |
| GGAGUGGAUACUAUACAACCUGCUACCUCA | 0.0792 ± 0.029 |
| GGAGACGUUACUAUACAACCAACUACCUCA | 0.00407 ± 0.0025 |
| GGAGUGGAUACUAAACUACCUACUACCUCA | 0.00956 ± 0.0047 |
| GGAGACCAUACUAUCCAACCUACUACCUCA | 0.00636 ± 0.0033 |
| GGAGAGGAUACUAUACAACCUACUACGUGA | 0.00416 ± 0.0019 |
| GGAGACCAAACUAUACAACCUACUACCUCA | 0.0177 ± 0.0063 |
| GGAGACCUAUGUAUAGAACCUUCUACCUCA | < 0.0001 |
| GGAGACGUUACUAUACAAGCUACUACCUCA | 0.00435 ± 0.002 |
| GGAGACGAUACUAUACAACCUUCUACCACA | 0.00454 ± 0.0022 |
| GGAGACCUUACUAUACAACCUAGUACCACA | 0.00255 ± 0.0023 |
| GGAGACCAUACUAUACAACCUACCACCUCA | 0.00474 ± 0.0033 |
| GGAGACGAUACUAUACAACCAACUACCACA | 0.00406 ± 0.003 |
| GGAGACCUUACUAUACAAGCUACUACCUCA | 0.00386 ± 0.002 |
| GGAGUGGAUACUAUAGAACCUACUACGUCA | 0.00205 ± 0.0016 |
| GGAGACGUUACUAUACAACCUACUAGCUCA | 0.0029 ± 0.0017 |
| GGAGACCUAUCUAUGACAACCUACUACCUCA | 0.00594 ± 0.0037 |
| GGAGACGAUACUAUACAACCUACUACCUACA | 0.00797 ± 0.0032 |
